In all, about 340,000 compounds went through this assay and about 55 (0.02%) were called active.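 Rule for the calls: active = phage lysis inhibition, versus mean bacterial control, above a set limit; inconclusive = no clear call, values can overlap the other calls; inactive = the rest.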 Only a sample is shown. Measured potencies and affinities stand elsewhere.
Test: inhibition of K1F phage lysis, E. coli UTI89, bacterial capsule biogenesis inhibitors, alamar blue (AID 488966);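 note: capsule biogenesis inhibitors block K1F phage lysis so surviving cells raise fluorescence; higher fluorescence means more inhibition of phage lysis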
Conditions: 2 h; inhibition: at 100 µM, active compounds read high unless noted; series mostly up to 300 µM; inhibition of phage lysis: at the top concentration

inhibition, inactive:
CCCNC(=O)C(=O)Nc1ccc2c(c1)N(S(=O)(=O)c1cccs1)CCC2 1.18% [at 50 µM, active compounds read high], COc1ccc(N2C(=O)C(CC(=O)Nc3ccccc3)N(Cc3cccs3)C2=O)cc1 (stereo not drawn) -4.46%, O=C(NCc1cc([N+](=O)[O-])ccc1O)c1cccnc1Sc1ccc(Cl)cc1 7.97%, CCCCS(=O)CC(COC)OC(=O)c1ccccc1 (stereo not drawn) 0.21%, Cc1ccc(CC(NC(=O)c2ccccc2)C(=O)NC(CC(C)C)C(=O)O)cc1 (stereo not drawn) 0.84%, COc1ccc(CNC(=O)CN2C(=O)CSc3ccc(S(=O)(=O)N4CCCCC4)cc32)cc1 0.13%, CCC(OC(=O)c1nsc(Cl)c1Cl)C(=O)NCCOC (stereo not drawn) -0.07%, COc1cccc(C2C3=C(CC(C)(C)CC3=O)Nc3cc4c(cc32)OCO4)c1 (stereo not drawn) 2.26%, O=S(=O)(c1ccc(S(=O)(=O)N(Cc2ccco2)Cc2ccccc2Cl)cc1)N1CCCC1 0.31%, O=C(O)CCC(=NNC(=O)c1cccc(S(=O)(=O)N2CCCCC2)c1)c1ccccc1 0.71% [at 50 µM, active compounds read high], c1ccc(C(c2nnnn2C2CCCCC2)N2CCc3ccccc3C2)nc1 (stereo not drawn) 6.52%, O=C(NCc1ccccc1Cl)c1cc([N+](=O)[O-])ccc1Cl 0.11%, COc1ccc2[nH]c3c(c2c1)CCN1C(=O)N([C@@H](C)C(=O)NCc2ccc(F)cc2)C(=O)[C@]31C 1.55%, COc1cc(C2C(C#N)=C(N)Oc3n[nH]c(-c4ccncc4)c32)cc(OC)c1OC (stereo not drawn) 1.19%, CCOc1ccc(C(=O)C(CCC(CN(C)C)C(=O)c2ccc(OCC)cc2)CN(C)C)cc1 (stereo not drawn) 0.87%, Cc1cc(OC(=O)c2cccs2)ccc1C(C)C -0.04%, CCOC(=O)c1c(C)n(C)c2cc(-c3ccc(F)cc3)c(O)cc12 7.65%, CCN(CC)c1ccc(NC(=O)c2ccc3c(c2)OCO3)cc1 2.01%, Cc1ccc(NC(=O)N/C=C/c2ccco2)cc1 -0.09%, Cc1cccc(NC(=O)/C(C#N)=C/c2ccc(Cl)cc2)n1 0%, COc1ccc(C(=O)N2CCN(C)C(C)C2)cc1OC1CCN(C(C)=O)CC1 (stereo not drawn) -0.02%, Cc1nc(N2CCN(C(=O)c3ccco3)CC2)c2oc3ccccc3c2n1 1.22%, O=c1c(Cl)c(NS(=O)(=O)c2ccccc2)cnn1-c1ccccc1 0.1%, COc1ccccc1C(=O)NCCC(=O)NC1CCCCCC1 0.81% [at 50 µM, active compounds read high], CS(=O)(=O)N(CC(=O)NN=C1CCCCCC1)c1ccc(Oc2ccccc2)cc1 0.37%, CCOc1cc(C2NC(=O)c3ccccc3O2)ccc1OC(C)C (stereo not drawn) 2.06%, O=C(Cn1cnc(S(=O)(=O)N2CCCC2)c1)Nc1ccccc1 0.25%, COc1cc(C2NC(=S)NC3=C2CCc2ccccc23)cc(OC)c1OC (stereo not drawn) 0.64% [at 50 µM, active compounds read high], COc1ccc(NC(=O)C(C)N2c3cccc4cccc(c34)S2(=O)=O)cc1 (stereo not drawn) 4.61%, COc1cc2cc(C(=O)NCCc3ccccc3)[nH]c2cc1OC -0.295% [at 50 µM, active compounds read high], CC(=O)c1ccc(C(C)(C)c2ccc(C(C)=O)s2)s1 1.04%, CC(C)N(Cc1ccccc1)C(=O)CN1C(=O)NC2(CCCC2)C1=O 1.04% [at 50 µM, active compounds read high], COc1ccc(C(=O)OCC(=O)NCC2CCCCC2)cc1F -0.21% [at 50 µM, active compounds read high], Cc1ccc(C)c(S(=O)(=O)N2CCCCC2CCNC(=O)C(=O)NCc2ccccc2)c1 (stereo not drawn) 0.87% [at 50 µM, active compounds read high], N=c1n(CCN2CCCCC2)c2ccccc2n1CC(O)c1ccc(Cl)c(Cl)c1 (stereo not drawn) -4.43%, CC1Cc2ccccc2N1C(=O)COC(=O)CSc1ccc(F)cc1 (stereo not drawn) 0.27% [at 50 µM, active compounds read high], O=C(CCCc1nc2ccccc2s1)Nc1ccc(N2CCOCC2)cc1 0.19%, O=C(COC(=O)c1ccccc1[N+](=O)[O-])Nc1cccnc1Cl 0.32% [at 50 µM, active compounds read high], Cc1occc1C(=O)NNC(=O)CN1C(=O)NC2(CCCCC2)C1=O 1% [at 50 µM, active compounds read high], Brc1c(OCCOCCn2cncn2)ccc2ccccc12 -1.02%, CCOc1ccc(C(=O)NN2C(=O)C3C4C=CC(O4)C3C2=O)cc1 (stereo not drawn) 0.49%, O=C(CSc1nc2ccc(Cl)cc2[nH]1)NCCc1ccc(Cl)cc1 0.86%, CCC(CC)NC(=O)c1cc(OC)c(OC)cc1[N+](=O)[O-] 0.4%, CCCCCCn1c(N2CCN(c3cccc(Cl)c3)CC2)nc2c1c(=O)[nH]c(=O)n2C -0.58%, CCOC(=O)C(Cc1ccc(O)cc1)NC(=O)CNC(=O)C(CC(C)C)NC(=O)OC(C)(C)C (stereo not drawn) 4.94%, CCN(CC)c1ccc(C(=C2C=CC(=[N+](CC)CC)C=C2)c2ccc(S(=O)(=O)O)cc2S(=O)(=O)[O-])cc1 -0.79% [at 50 µM, active compounds read high], COc1ccc2c(=O)c(-c3ccc(C)cc3)c(-c3ccccc3)oc2c1 0.1%, O=C(CSc1nnc(CNC(=O)c2ccco2)o1)Nc1nc2ccccc2s1 0.07%, Cc1ccc(C(=O)N2CCN(S(C)(=O)=O)C2)cc1 3.27%, COc1cc(OC)c(OC)cc1CN(C)CC1CCCN(CCc2ccccc2F)C1 (stereo not drawn) 0.88%, Cc1cc(C)c2sc(NNC(=O)C3COc4ccccc4O3)nc2c1 (stereo not drawn) 3.07%, Cc1cc2oc3c(c(=O)c2cc1C)C(c1ccc(F)cc1)N(CCCN1CCOCC1)C3=O (stereo not drawn) 10.1%, CCCOc1ccc(C2c3c(oc4ccccc4c3=O)C(=O)N2CCCN2CCOCC2)cc1 (stereo not drawn) 3.1%, Cc1ccc2nc(C3CCCN3Cc3nc(CCC(C)C)no3)[nH]c2c1 (stereo not drawn) 0.57%, CC(C)C(NC(=O)c1ccccc1F)C(=O)OCC(=O)c1ccc(F)cc1 (stereo not drawn) -0.86%, Cc1cccc(OCC(=O)Nc2ccc(C(=O)Nc3ccccc3C(=O)O)cc2)c1C 1.06% [at 50 µM, active compounds read high], COc1ccc(C2=CSC3=C(C(=O)c4cccc(S(=O)(=O)N(C)C)c4)CCN23)cc1 0.33%, COc1cccc(-c2c(C(=O)N/N=C(\C)c3cccs3)nnn2-c2nonc2N)c1 0.38%, Cc1ccc2nc(SCC(=O)Nc3ccccc3N3CCOCC3)c(C#N)cc2c1 -1.09%, CCOCCCNC(=O)CCc1ccc(S(=O)(=O)Nc2ccc(C)cc2)cc1 -0.65%, C=CCn1c(C)nnc1SCC(=O)c1[nH]c(C)c(C(C)=O)c1C -0.26%, O=C(Cc1ccsc1)Nc1ccc2c(c1)OCO2 0.48% [at 50 µM, active compounds read high], COc1ccc(NC(=O)CN(C)C(=O)c2ccccc2OCC(=O)Nc2cccc(C(F)(F)F)c2)cc1 1.88% [at 50 µM, active compounds read high], Cc1ccccc1NC(=O)NCCCN1CCN(C)CC1 -0.845% [at 50 µM, active compounds read high], CCS(=O)(=O)C1=NN2C(=N)/C(=C\c3ccc(SCc4ccco4)o3)C(=O)N=C2S1 -0.03%, COc1cccc(C(=O)Nc2ncc3c(n2)CC(C)CC3=O)c1 (stereo not drawn) 0.02%, Cc1ccc(S(=O)(=O)c2c(C)cc(C)nc2Oc2cccc(C)c2C)cc1 1.5%, O=C(c1cc2ccccc2o1)N1CCN(c2ccccn2)CC1 0.07%, CC(C)Oc1ccc(C2c3c(oc4ccccc4c3=O)C(=O)N2CCCN2CCOCC2)cc1 (stereo not drawn) 7.09%, COc1cc(CCC(=O)NCC2CCCO2)cc(OC)c1OC (stereo not drawn) 0.13%, CCOC(=O)C1CCCN(c2c(NCCCN(C)Cc3ccccc3)c(=O)c2=O)C1 (stereo not drawn) 2.34%, CC(=O)NC1=NN(C(C)=O)C(C)(c2cccnc2)S1 (stereo not drawn) 0.35%, C/C(=N\NC(=S)NCCc1ccccc1)c1ccc(C#N)cc1 0.17%, Cc1cc2oc3c(c(=O)c2cc1C)C(c1ccc(C(C)C)cc1)N(CCCN1CCOCC1)C3=O (stereo not drawn) 10.9%, COc1ccc(C(=O)Nc2nc3ccc(OC)cc3s2)cc1 0.38%, N=C(N)c1ccc(O)cc1 -1.49%, O=Nc1ccc(NOC(=O)c2ccccc2)cc1 0.94% [at 50 µM, active compounds read high], CN(C)S(=O)(=O)c1ccc(C(=O)N(c2ccccn2)c2ccccn2)cc1 0.22%, Cn1c(N)c(C(=O)Nc2cccc(Cl)c2)c(=O)n(C)c1=O 0.32%, CC1=C(C(=O)OCC(C)C)C23C(=O)c4ccccc4C2(O1)OC(N)=C3C#N (stereo not drawn) 0.06%

Inhibition of phage lysis, inactive:
Cc1ccc(Sc2ncccc2C(=O)NCc2cc([N+](=O)[O-])ccc2O)cc1C 7.85%, Cc1ccc(Sc2ncccc2C(=O)NCc2cc([N+](=O)[O-])ccc2O)c(C)c1 5.51%, N=c1n(CCN2CCCCC2)c2ccccc2n1CC(O)c1cccc(Br)c1 (stereo not drawn) 2.09%
